# Out of some 68,000 compounds screened, about 25 (0.04%) showed an effect of 50% or more. The list comes from a sample in which strong results are over-represented; it also holds similar structures and randomly drawn compounds.
# Biological target: T1, Methionyl-tRNA synthetase, putative (Leishmania donovani (strain BPK282A1)) (UniProt E9BF75)
# T1 sequence (whole entry): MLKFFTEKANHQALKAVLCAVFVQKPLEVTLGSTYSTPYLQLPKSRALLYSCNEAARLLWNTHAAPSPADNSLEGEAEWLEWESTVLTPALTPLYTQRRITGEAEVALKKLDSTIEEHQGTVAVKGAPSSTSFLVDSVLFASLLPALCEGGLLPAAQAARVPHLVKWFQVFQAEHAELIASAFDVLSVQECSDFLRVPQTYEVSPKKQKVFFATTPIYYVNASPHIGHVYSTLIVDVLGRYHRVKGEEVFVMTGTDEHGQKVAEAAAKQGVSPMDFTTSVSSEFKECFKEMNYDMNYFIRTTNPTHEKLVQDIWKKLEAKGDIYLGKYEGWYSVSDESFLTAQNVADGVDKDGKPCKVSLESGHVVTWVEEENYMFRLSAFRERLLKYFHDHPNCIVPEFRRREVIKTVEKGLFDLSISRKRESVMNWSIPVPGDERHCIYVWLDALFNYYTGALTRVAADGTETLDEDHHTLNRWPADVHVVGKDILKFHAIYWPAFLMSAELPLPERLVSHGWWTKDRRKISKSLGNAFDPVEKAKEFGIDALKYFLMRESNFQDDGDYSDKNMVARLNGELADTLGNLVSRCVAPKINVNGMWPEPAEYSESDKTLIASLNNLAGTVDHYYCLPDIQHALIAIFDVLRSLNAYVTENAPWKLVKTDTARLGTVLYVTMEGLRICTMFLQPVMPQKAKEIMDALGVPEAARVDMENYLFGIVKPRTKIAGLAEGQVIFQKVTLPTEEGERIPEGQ
# Assay: Leishmania donovani Methionine tRNA synthetase (LdMetRS):v6. Primary screen assay
# Assay type: functional
# Set-up: conc 80 nM, time 150 minutes
row,Structure (SMILES),inhibition
1,COCCNC(=O)c1ccc2ccc(N(C)CC3CC3)n2c1,22.1%
2,COCc1cc(N2CCc3onc(-c4cccc(OC)c4)c3C2)ncn1,12.5%
3,CCN1C[C@H]2C3(CCN(C(C)=O)CC3)CC[C@@]2(C(=O)N(C)C)C1,1.68%
4,c1ccc(N(CCn2cncn2)CC2CC2)cc1,11%
5,O=C(O)CC1COCCN1C(=O)C1(c2ccc(Cl)cc2)CCC1 (configuration not stated),52.2%
6,CC(C)NC(=O)[C@H]1C[C@@H]2[C@@H](C1)OCCN2Cc1ccsc1,10.1%
7,Cc1ncc(CNc2cnccc2CO)s1,11.8%
8,CN1CCC(CO[C@H]2CN(C(=O)c3cccn3C)[C@@H]3COC[C@H]23)CC1,8.4%
9,CC(C)Cc1ncc(CNc2cnccc2CO)s1,121%
10,CS(=O)(=O)NC[C@H]1OC[C@H]2CN(Cc3ccsc3)CC[C@H]21,17.8%
11,O=C(NC1CC1)N1C[C@@H]2CCN(C(=O)c3cscn3)[C@@H]2C1,0.546%
12,COC(=O)CNC(=O)c1cccc(C(=O)N(C)c2ccccc2)c1,95%
13,CCC(=O)N1CC[C@@H]2[C@H](CC1)N(Cc1cccc(C)n1)CCS2(=O)=O,14.2%
14,Cc1nc(CC(=O)N2c3ccccc3OCC2C)cs1 (configuration not stated),6.21%
15,O=C1C[C@H]2CC[C@@H](CN1)N2C(=O)CCc1ccc2c(c1)OCO2,17%
16,Cc1nc(CN2C[C@@H]3CN(C(=O)c4ccnnc4)C[C@@H]3C2=O)cs1,13.1%
17,COCCCN1C(=O)CC[C@H]2CN(c3cnc4ccccc4n3)CC[C@H]21,-5.03%
18,O=C(c1ccco1)N1C(CN2CCOCC2)[C@]2(O)CC[C@H]1CC2 (some centres not stated),15.1%
19,Cc1ccc(CN2CCN(CC3CC3)[C@@H]3CS(=O)(=O)C[C@@H]32)cc1C,15.6%
20,OCCCN(CCn1cncn1)c1ccccc1,8.36%
21,O=C(c1ccco1)N1C[C@@H]2CN(c3ccccn3)C[C@@H]2C1,6.11%
22,O=C(Cn1ccc(=O)cc1)N1C[C@H]2CC[C@@H]1CN(c1ncccn1)C2,15.1%
23,Cc1nc(CN2C[C@@H]3CCCO[C@@H]3[C@H](NC(=O)CC3CC3)C2)cs1,12.6%

row,Structure (SMILES),inhibition
1,Cc1nc(CN(C)C(=O)c2ccc(Cn3cnnn3)cc2)cs1,123%
2,COCC(=O)N1C[C@@H]2CCCO[C@@H]2[C@H](N(C)Cc2ccco2)C1,-6.25%
3,CCCN1C[C@H]2CC[C@@H]1CN(c1nnc(C(C)C)s1)C2,9.31%
4,CNC(=O)[C@@]12CCC3(CCNCC3)[C@@H]1CN(S(C)(=O)=O)C2,18.3%
5,Cc1cncc(C(=O)N2C[C@H]3CCC[C@@]3(COc3ccccn3)C2)c1,8.5%
6,COc1cccc(-c2noc3c2CN(c2nc(C)ncc2C)CC3)c1,15%
7,Cc1cccc(N2CC[C@@H]3[C@@H](CO[C@H]3CNC(=O)c3ccco3)C2)n1,13.1%
8,COCC(=O)N1C[C@H]2CC[C@@]3(N=C(c4ccccc4)NC3=O)[C@H]2C1,8.15%
9,CNC(=O)[C@H]1C[C@@H]2CN(Cc3ccccc3)C[C@H]1O2,15.9%
10,CCN(CC)S(=O)(=O)CCNc1nnc(C(C)C)s1,-0.621%
11,Cc1cnn(CCNCc2c(C)nn(C)c2Cl)c1,15.4%
12,Cc1occc1C(=O)N1CCO[C@H]2[C@H](Oc3cccnc3)CC[C@@H]21,3.85%
13,Cc1ncc(CN2CCOC(CNc3cccnn3)C2)s1 (configuration not stated),13.2%
14,CCn1cc(CN2C[C@H]3CC[C@@H]2CN(C(=O)C2CCC2)C3)cn1,12.2%
15,O=C(N[C@@H]1CN(c2ncccn2)[C@@H]2CCCO[C@@H]21)c1cscn1,13.6%
16,CCCC(C)NC(=O)c1ccc(-c2ccco2)[nH]c1=O (configuration not stated),9.58%
17,CNc1ccnc(N2C[C@@H]3CC[C@H](C2)N(CCOC)C3=O)n1,-4.82%
18,Cn1cc(CN2C[C@@H](N3CCCC3=O)[C@H]3OCCC[C@H]32)cn1,6.57%
19,Cc1occc1C(=O)N1C[C@@H]2OCCN(c3ncccn3)[C@@H]2C1,9.59%
20,CC1COc2ccccc2N1C(=O)CCc1cscn1 (configuration not stated),59%
21,CCS(=O)(=O)N1CC[C@H]2O[C@H](c3nc(C)no3)CC[C@H]21,21%
22,O=C(CCn1cc(Cl)cn1)N1C[C@@H]2CC[C@H](C1)N(Cc1ccccn1)C2,15.8%
23,O=C1N(Cc2ccccc2)C[C@H]2CN(Cc3ccccc3Cl)CCN12,12.1%

row,Structure (SMILES),inhibition
1,Cc1cnn(CCNCc2ccccc2F)c1,13%
2,Cc1cccc(C(=O)N2C[C@@H]3[C@H](CC(=O)NC(C)C)[C@@H]3C2)n1,6.67%
3,CCCN1C[C@H]2CC[C@@H]1CN(C(=O)c1ccc(N(C)CCO)cc1)C2,12.9%
4,CCS(=O)(=O)CCNC(=O)[C@@]12CNC[C@@H]1CN(C1CCCC1)C2,6.92%
5,CC1CCN(c2ccc(C(=O)N3CCCC3c3nncn3C)cn2)CC1 (configuration not stated),4.75%
6,C1CC(CN2C[C@H]3CC[C@@H]2CN(Cc2nnc(C4CC4)o2)C3)C1,9.96%
7,O=C(NCC1CCOCC1)[C@H]1C[C@@H]2CCN(Cc3ccccc3)C[C@H]2O1,18.4%
8,COCCN1CCN(Cc2ccc(F)c(C)c2)[C@H]2CS(=O)(=O)C[C@H]21,0.741%
9,O=C(c1ccc[nH]1)N1C[C@H](OCc2cccnc2)[C@H]2COC[C@H]21,16.2%
10,COc1cccc(NC(=O)N2CC[C@@H]3CN(C)S(=O)(=O)[C@@H]3CC2)c1,-1.1%
11,Cc1nc(C)n(CC2CCCN2Cc2nc(N)c3ccccc3n2)n1 (configuration not stated),11.2%
12,Cc1noc([C@@H]2CC[C@@H]3[C@@H](CCN3S(=O)(=O)c3ccccc3)O2)n1,21.6%
13,Cc1ccc(CN2CC[C@H]3OCC[C@@]3(C(=O)N3CCCO3)C2)o1,6.85%
14,CNC1CCN(C2CCN(c3ccc(-c4ccco4)cc3)CC2)CC1,21%
15,Cc1ncsc1CCN(C)C(=O)c1ccc(Cn2cnnn2)cc1,16.8%
16,Cc1cnc(CN2C[C@H]3C[C@H](Oc4ccccc4)C[C@H]3C2)cn1,0%
17,Cc1cnn(CCNCc2c(C)nn(CCO)c2C)c1,105%
18,CC(=O)N1[C@H](Cn2cncn2)C[C@@H]2CN(Cc3ccncc3)CC[C@@H]21,5.54%
19,NC(=O)c1ccc(OCC(=O)N2CCCC2c2ccc[nH]2)cc1 (configuration not stated),15.5%
20,O=C1[C@H]2CC[C@H](CN(C3CCOCC3)C2)N1Cc1cscn1,8.93%
21,Cc1nc(C)n(CC2CCCN2Cc2nc(C)c3ccccc3n2)n1 (configuration not stated),57%
